# Reference: PubChem BioAssay (Tox21)
# The source made the active and inactive calls. Calls come from the whole dose curve; as a rule, active = well fitted curve in the direction sought with a large enough effect in the repeat runs; inconclusive = weak or mixed curves; inactive = flat fitted curve, though single readings scatter.
# Experiment: qHTS assay to test for compound auto fluorescence at 590 nm (red) in HepG2 cell free culture (AID 720684)
# Conditions: cell-free medium autofluorescence, red 540/590 nm; series mostly up to 91.3 µM
# Description: U.S. Tox21 Program National Center for Advancing Translational Sciences [NCATS] NIH Chemical Genomics Center [NCGC] U.S. Environmental Protection Agency [EPA] National Institutes of Environmental Health Sciences [NIEHS] National Toxicology Program [NTP] U.S. Food and Drug Administration [FDA] Tox21 Assay Overview: Compound auto fluorescence often interferes with screening of the compound library against various biological targets and signaling pathways. Some of these compounds may have fluorophoric properties. Such properties may interfere with the assay outputs resulting in false positives and/or negatives. To decrease such complications and ensure the compound activities are relevant in terms of biological response, the Tox21 10K compound library was screened for auto fluorescence. From the fluorophores used as reporter signals in our screening assays, the auto fluorescence equivalencies of compounds against three fluorophores have been evaluated: Triamterene, Fluorescein and Rose Bengal sodium for blue, green and red fluorescence, respectively. The fluorescence intensities were measured using Excitation/Emission wavelengths at 405/460nm, 485/535nm and 540/590nm for blue, green and red labels, respectively. This assay includes the red fluorescence data.
# Tox21 Assay Protocol Summary: 5 uL of culture medium (MEM containing 10% FBS) per well was dispensed into black wall/clear bottom 1536-well plates using a Multidrop Combi Dispenser (ThermoFisher Scientific, Waltham, MA). After 23 nL compound or DMSO vehicle was transferred into assay plate by a pintool work station (Kalypsys, San Diego, CA), fluorescence intensities in the assay plates were measured by an Envision (PerkinElmer, Shelton, CT) plate reader using three labels for measuring blue, green and red fluorescence at […] 460, 535 and 590nm respectively.
# % is set by controls: 0 for no effect and ±100 for the full control effect.
Compound,outcome,"fluorescence, % of Rose Bengal"
NC(=O)c1ccncc1,inactive,–
CC1(C)O[C@@H]2C[C@H]3[C@@H]4C[C@H](F)C5=CC(=O)C=C[C@]5(C)[C@H]4[C@@H](O)C[C@]3(C)[C@]2(C(=O)CO)O1,–,-0.32% [at 18.6 µM] (inactive)
CN1C[C@H](C(=O)N[C@]2(C)O[C@@]3(O)[C@@H]4CCCN4C(=O)[C@H](Cc4ccccc4)N3C2=O)C[C@@H]2c3cccc4[nH]cc(c34)C[C@H]21,inactive,–
CCCCCCCCN,inactive,–
Oc1cccc(Nc2ccccc2)c1,inactive,–
C[C@]12CC[C@@H]3c4ccc(O)cc4CC[C@H]3[C@@H]1CC[C@@H]2OC(=O)CCC1CCCC1,inactive,–
COc1ccccc1N1CCN(CCCCNC(=O)c2ccc(-c3ccc(C(C)=O)cc3)cc2)CC1,inactive,–
CCC1NC(=O)c2cc(S(N)(=O)=O)c(Cl)cc2N1 (stereo not given),–,-0.427% [at 18.6 µM] (inactive)
COc1ncnc(NS(=O)(=O)c2ccc(N)cc2)c1OC,inactive,–
CCC1CO1 (stereo not given),inactive,–
CCCCCCCC/C=C\CCCCCCCCO,inactive,–
CC(C)COCC(CN(Cc1ccccc1)c1ccccc1)N1CCCC1 (stereo not given),inactive,–
C=C(C)C(=O)OCCOCCOC(=O)C(=C)C,inactive,–
CCC(C)COC(=O)CC(C)C (stereo not given),inactive,–
C[C@H]1c2cccc(O)c2C(O)=C2C(=O)[C@]3(O)C(O)=C(C(N)=O)C(=O)[C@@H](N(C)C)[C@@H]3[C@@H](O)[C@@H]21,inactive,–
O=C1c2ccccc2C(=O)C1c1ccc(Br)cc1,inactive,–
C[C@@]12CCC[C@H]1[C@@H]1CC[C@H]3C[C@@H](O)CC[C@]3(C)[C@H]1CC2,inactive,–
Oc1cc2c(cc1O)[C@H]1c3ccc(O)c(O)c3OC[C@@]1(O)C2,inactive,–
CCCCCCCCCI,inactive,–
C[C@@H]1CN(CCCn2c3ccccc3c3ccccc32)C[C@H](C)N1,inactive,–

Compound,outcome,"fluorescence, % of Rose Bengal"
CCOC(=O)C1=C(C)NC(C)=C(C(=O)OC)C1c1cccc(Cl)c1Cl (stereo not given),inactive,–
Cc1cscn1,inactive,–
COC(=O)C1=C(C)NC(C)=C(C(=O)O[C@@H]2CCCN(Cc3ccccc3)C2)[C@@H]1c1cccc([N+](=O)[O-])c1,inactive,–
Cc1cc(C)cc(N)c1,inactive,–
CCC=CC#N,inactive,–
c1cc(N(CC2CO2)CC2CO2)ccc1Cc1ccc(N(CC2CO2)CC2CO2)cc1 (stereo not given),inactive,–
CCOc1cccc(-n2cc(C(=O)N3CCN(c4cc(C(=O)O)c5ccccc5c4)CC3)nc2-c2ccc(C)cc2)c1,inactive,–
CC(=O)c1ccc([N+](=O)[O-])cc1,inactive,–
C=CC(C)(CCC=C(C)C)OC(=O)CC(C)C (stereo not given),inactive,–
CC(C)(c1ccccc1)c1ccccc1,inactive,–
CCOC(=O)c1ccc(OCCN2C[C@H](O)[C@@H](O)[C@H](O)[C@H]2CO)cc1,inactive,–
CC(C)(C)C(=O)C(=O)O,inactive,–
CC(C)Nc1cccnc1N1CCN(C(=O)c2cc3cc(NS(C)(=O)=O)ccc3[nH]2)CC1,inactive,–
CCOC(=O)c1ccc(I)cc1,inactive,–
O=C(CCCN1CC=C(n2c(=O)[nH]c3ccccc32)CC1)c1ccc(F)cc1,inactive,–
NCCNCCO,inactive,–
Cc1ccc(OC(=O)c2ccccc2O)cc1,inactive,–
Cc1cc(O)ccc1O,inactive,–
CN1C(=O)N(c2ccccc2Br)Cc2cnc(Nc3ccc4c(c3)OCC(CO)O4)nc21 (stereo not given),inactive,–
OCCN1CCN(CCCN2c3ccccc3Sc3ccc(Cl)cc32)CC1,–,-0.146% [at 18.6 µM] (inactive)
